Drawing on PubChem BioAssay (NCATS), this text covers Z-AUC and Potency for 28 compounds.

A short description of this experiment: qHTS drug screen for cell cycle checkpoint inhibitors in PARPi-resistant BRCA-mutant ovarian cancer cell lines. (AID 1963452). Particulars: PEO1/OlaR viability, CellTiter-Glo luminescence, 96 h; for Z-AUC: stronger effect = lower value. In short, it runs like this:
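PEO1, PEO4 and PEO1/OlaR ovarian cancer cells, 600 per well, exposed 96 h at 37C to a dilution series. Viability read by CellTiter-Glo luminescence, normalized to DMSO and empty wells; activity summarized as Z-AUC.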
A general note: qHTS replaces the single test concentration by a dilution series.

Where [1] appears, read: measured here: PEO1 parental Z-AUC.

Structures are written as SMILES. The source made the active and inactive calls. Calls come from the whole dose curve.
Potency is the fitted concentration of half-maximal effect.

In the case of `Cc1cc(-c2ccc(CC(=O)Nc3ccc(-c4cccnc4)cc3)cc2)ccn1`, the Z-AUC is 1.38 (inactive). Moreover, the Z-AUC under setting [1] is 0.679. Further, the Z-AUC (measured here: PEO4 Z-AUC) is 0.307.
The like results for `CS(=O)(=O)c1cccc(CNc2nc(Nc3ccc4c(c3)CCC(=O)N4)ncc2C(F)(F)F)c1` were, in that order, -0.784 (inactive), -1.23 and -1.25.
On to `Cc1cnc(Nc2ccc(OCCN3CCCC3)cc2)nc1Nc1cccc(S(=O)(=O)NC(C)(C)C)c1`, for which the Potency is 1.95 µM (active). Also, the Z-AUC under setting [1] is -1.63. The Z-AUC (measured here: PEO4 Z-AUC) was -1.56.
For the compound `S=C(NCc1ccc2c(c1)OCO2)N1CCN(c2ncnc3c2oc2ccccc23)CC1`, the Z-AUC is -0.165 (inactive). Under setting [1], the Z-AUC is -1.16. Moreover, under “measured here: PEO4 Z-AUC”, the Z-AUC was determined as 0.0465.
For `COc1cc2c(cc1OC)CN(CCc1ccc(NC(=O)c3cccc4c(=O)c5cccc(OC)c5[nH]c34)cc1)CC2` the same measures were 1.13 (inactive), 0.952 and 0.963.
For `CCn1c(-c2nonc2N)nc2cnc(Oc3cccc(NC(=O)c4ccc(OCCN5CCOCC5)cc4)c3)cc21`, the Z-AUC is 0.926 (inactive). Moreover, the Z-AUC under setting [1] came to 0.828. In addition, the Z-AUC (measured here: PEO4 Z-AUC) is 0.912.
For `O=C1CCCC2=C1C(c1[nH]ncc1Cl)N=C(Nc1nc3ccccc3o1)N2` (centres undefined) the same measures were 0.0101 (inactive), 0.851 and 0.0586.
For `CCN(CC)CCCC(C)Nc1ccnc2cc(Cl)ccc12` (centres undefined) the same measures were 0.106 (inactive), 0.505 and 0.615.
For `CCOc1cc(C(=O)Nc2ccc(Cl)c(-c3nc4ccccc4[nH]3)c2)cc(OCC)c1OCC` the same measures were -0.941 (inactive), 0.578 and -0.467.
For `CN(C)c1ccc(Nc2nc(N)n(C(=O)c3c(F)cccc3F)n2)cc1`, the Z-AUC is 0.994 (inactive). Further, under setting [1], the Z-AUC was found to be 0.58. Also, the Z-AUC (measured here: PEO4 Z-AUC) was 0.398.
The like results for `CNC(=O)c1ccc(N2C(=S)N(c3ccc(C#N)c(C(F)(F)F)c3)C(=O)C2(C)C)cc1F` were, in that order, 0.0364 (inactive), 0.676 and 0.909.
For `COc1ccc(-c2c(-c3ccc(O)cc3O)n[nH]c2C)cc1` the same measures were 0.835 (inactive), 0.673 and 1.1.
The like results for `Cc1cc2c(F)c(Oc3ncnn4cc(OC[C@@H](C)O)c(C)c34)ccc2[nH]1` were, in that order, 0.786 (inactive), 0.535 and 0.987.
In the case of `Nc1nc2[nH]cc(CCc3ccc(C(=O)N[C@@H](CCC(=O)O)C(=O)O)cc3)c2c(=O)[nH]1`, the Z-AUC is 1.34 (inactive). Under setting [1], the Z-AUC was 1.12. The Z-AUC (measured here: PEO4 Z-AUC) was determined as 1.26.
The like results for `CC(C)c1onc(-c2c(Cl)cccc2Cl)c1COc1ccc(/C=C/c2cccc(C(=O)O)c2)c(Cl)c1` were, in that order, 0.394 (inactive), -0.0133 and 0.0704.
In the case of `CCc1cncnc1N1CCN(Cc2nc3ccc(C(F)(F)F)cc3[nH]2)CC1`, the Z-AUC is -0.0922 (inactive). Also, the Z-AUC under setting [1] is -0.164. The Z-AUC (measured here: PEO4 Z-AUC) stood at 0.451.
For `O=C(c1cc(Cc2n[nH]c(=O)c3ccccc23)ccc1F)N1CCN(C(=O)C2CC2)CC1` the same measures were 0.491 (inactive), -0.378 and 0.0684.
For `CC(C)(N)C(=O)N[C@H](COCc1ccccc1)C(=O)N1CCC2(CC1)CN(S(C)(=O)=O)c1ccccc12`, the Z-AUC is 1.64 (inactive). Further, the Z-AUC under setting [1] is 1.18. Besides, the Z-AUC (measured here: PEO4 Z-AUC) amounted to 1.52.
`Cn1c(=O)c(F)c(Nc2ccc(I)cc2F)c2c(=O)n(C[C@@H](O)CO)cnc21`: the Potency is 0.123 µM (active). The Z-AUC under setting [1] is -1.86. In addition, the Z-AUC (measured here: PEO4 Z-AUC) was -2.03.
`COc1cccc2cc(-c3nc(C4CCC(C(=O)O)CC4)n4ncnc(N)c34)[nH]c12` (centres undefined): the Z-AUC was -0.482 (inactive). Further, the Z-AUC under setting [1] was -0.688. In addition, the Z-AUC (measured here: PEO4 Z-AUC) was -0.315.
The like results for `CS(=O)(=O)Oc1ccc2c(NC(N)=O)c(C(=O)c3ccc(Cl)cc3Cl)oc2c1` were, in that order, 1.2 (inactive), 1.13 and 1.11.
The like results for `CC(=O)NC(C)c1ccc(Oc2ccc(OC(C)C)cc2)cc1` (centres undefined) were, in that order, 0.0363 (inactive), 0.0694 and -0.363.
The like results for `COc1ccccc1[C@H](c1cccc2ccccc12)[C@@](C)(C#N)C(=O)N1CCC(c2cccc(C(F)(F)F)c2)CC1` were, in that order, 1.34 (inactive), 1.15 and 1.29.
`Cn1cc(-c2ccc3nnc(C(F)(F)c4ccc5ncccc5c4)n3n2)cn1`: the Z-AUC is -0.354 (inactive). The Z-AUC under setting [1] was 0.00451. For the same compound, the Z-AUC (measured here: PEO4 Z-AUC) was determined as 0.204.
The like results for `c1ccc(-c2nn3c(c2-c2ccnc4cc(OCCN5CCOCC5)ccc24)CCC3)nc1` were, in that order, 0.744 (inactive), 0.379 and 0.692.
For `Cc1ccnc(NS(=O)(=O)c2ccc(NC(=O)Nc3ccc(S(=O)(=O)Nc4nccc(C)n4)cc3)cc2)n1` the same measures were -1 (inactive), -0.318 and 0.813.
For `O=C(Nc1cccnc1)N1CCC(Cc2cccc(Oc3ccc(C(F)(F)F)cn3)c2)CC1` the same measures were -0.589 (inactive), -1.46 and -1.18.
Consider `CN[C@@H](C)C(=O)N[C@H]1CCCC[C@H]2CC[C@@H](C(=O)N[C@@H](c3ccccc3)c3cn(CCCCc4ccc(CCCCn5cc([C@@H](NC(=O)[C@@H]6CC[C@@H]7CCCC[C@H](NC(=O)[C@H](C)NC)C(=O)N76)c6ccccc6)nn5)cc4)nn3)N2C1=O`, for which the Z-AUC was 1.6 (inactive). The Z-AUC under setting [1] amounted to 0.404. Moreover, the Z-AUC (measured here: PEO4 Z-AUC) was 0.201.
